Measured values: PubChem BioAssay
Calls of active or inactive are those of the source.

Legend:
Albumin (Bos taurus) = Albumin (Bos taurus) (UniProt P02769); assay: compounds binding labelled BSA control protein – biochemical, small-molecule microarray, Alexa647 label, 635/667 nm fluorescence, artefact control for SMM control protein annotation, profiling panel (AID 1118); conditions: BSA-A647 binding, fluorescence 635 nm, higher = more signal;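 note: score merges 667 nm emission intensity and signal-to-noise per printed compound spot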
Sequence of Albumin (Bos taurus) (P02769 whole entry, looked up): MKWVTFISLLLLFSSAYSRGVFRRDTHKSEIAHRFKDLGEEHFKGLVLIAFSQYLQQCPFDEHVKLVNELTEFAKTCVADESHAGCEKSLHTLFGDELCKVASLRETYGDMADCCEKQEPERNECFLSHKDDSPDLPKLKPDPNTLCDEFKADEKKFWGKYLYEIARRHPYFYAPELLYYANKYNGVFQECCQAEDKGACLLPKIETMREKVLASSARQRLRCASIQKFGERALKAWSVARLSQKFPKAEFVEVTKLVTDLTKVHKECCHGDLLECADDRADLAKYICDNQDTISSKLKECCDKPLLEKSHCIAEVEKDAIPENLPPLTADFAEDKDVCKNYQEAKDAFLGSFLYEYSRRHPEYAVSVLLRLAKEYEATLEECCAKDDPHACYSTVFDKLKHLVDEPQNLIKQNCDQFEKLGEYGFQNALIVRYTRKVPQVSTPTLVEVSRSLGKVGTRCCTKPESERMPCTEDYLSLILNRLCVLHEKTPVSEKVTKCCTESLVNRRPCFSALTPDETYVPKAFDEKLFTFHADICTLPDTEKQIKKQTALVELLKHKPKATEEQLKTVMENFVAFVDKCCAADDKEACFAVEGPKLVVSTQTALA

[1] = probe aXIP binding to arrayed compounds – biochemical, NeuroSMM set, 635/667 nm fluorescence, primary screen (AID 1119); conditions: small-molecule microarray, higher = more signal, called active from +8 up or from −8 down;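 note: probe is the protein aXip251-270 applied at 1 µg/mL to compound-printed slides; binding of probe to printed compounds measured as 667 nm fluorescence plus signal to noise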
[2] = probe aNOTCH3 binding on compound microarray – biochemical, small-molecule microarray, 635/667 nm fluorescence, primary screen (AID 1120); conditions: higher = more signal;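 note: probe is a biotin-tagged antibody raised against NOTCH3 rather than NOTCH3 protein; score merges spot fluorescence near 667 nm with spot signal to noise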
[3] = probe aNOTCH2 binding on compound microarray – biochemical, small-molecule microarray, 635/667 nm fluorescence, primary screen (AID 1121); conditions: higher = more signal;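 note: score merges feature fluorescence read at 667 nm with its signal to noise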
[4] = target: Carbonic anhydrase 2 (Homo sapiens) (UniProt P00918); assay: compounds binding carbonic anhydrase 2 – biochemical, small-molecule microarray, Alexa647-labelled CAII, profiling panel (AID 1122); conditions: CAII-A647 binding fluorescence, higher = more signal
[5] = COS7 lysate on small-molecule microarray, probe aHis, 635 nm (AID 1123); conditions: COS7 cell lysate, fluorescence, higher = more signal;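 note: z-score combines 667nm fluorescence intensity with signal-to-noise per printed compound spot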
[6] = probe aLAP1 signal on lysate-treated microarray – cell lysate, small-molecule microarray, COS7 lysate, primary screen (AID 1124); conditions: probe aLAP1, fluorescence, higher = more signal;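 note: lysate comes from COS7 cells expressing LAP1 and is applied at 0.3 µg/mL; score merges spot fluorescence near 667 nm with signal-to-noise over triplicate slides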
Sam68 (KHDRBS1) = assay: compounds binding KHDRBS1 protein – biochemical, small-molecule microarray, 635 nm fluorescence, primary screen (AID 1125); conditions: higher = more signal;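 note: score merges 667 nm channel intensity with signal to noise over triplicate slides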
[7] = tested on: Chordin-like protein 2 (CHRDL2); assay: compounds binding chordin-like 2 – biochemical, small-molecule microarray, 635 nm fluorescence, primary screen (AID 1126); conditions: fluorescence 635 nm, higher = more signal;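 note: printed compound slides probed with Chrdl2 protein at 4 µg/mL for 1 h at 4 C; score merges 667 nm emission intensity with signal to noise over three replicate slides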
[8] = target: Concanavalin-A (Canavalia ensiformis) (UniProt P02866); assay: compounds binding concanavalin A lectin – biochemical, small-molecule microarray, Alexa647 label, 635 nm, artefact control for SMM control protein annotation, primary screen (AID 1127); conditions: ConA-A647 binding fluorescence, higher = more signal;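 note: z combines 667 nm emission intensity with signal-to-noise across three replicate slides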
Sequence of Concanavalin-A (Canavalia ensiformis) (P02866 whole entry, looked up): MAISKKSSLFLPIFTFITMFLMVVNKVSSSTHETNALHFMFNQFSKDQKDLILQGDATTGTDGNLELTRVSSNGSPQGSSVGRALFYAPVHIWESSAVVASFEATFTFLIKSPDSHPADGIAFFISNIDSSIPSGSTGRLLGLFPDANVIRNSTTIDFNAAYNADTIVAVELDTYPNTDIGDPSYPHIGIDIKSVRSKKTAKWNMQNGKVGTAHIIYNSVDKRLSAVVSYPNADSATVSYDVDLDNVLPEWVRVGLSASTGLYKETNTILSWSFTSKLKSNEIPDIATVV

[9] = compounds binding Alexa647 anti-His antibody – biochemical, small-molecule microarray, 635 nm fluorescence, artefact control for SMM control protein annotation, primary screen (AID 1128); conditions: higher = more signal;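 note: score merges feature fluorescence with signal-to-noise for each printed compound spot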
[10] = tested on: Human papillomavirus type 1a E7 protein (residues 1-88); assay: HPV1a E7 small-molecule binders, primary screen, biochemical, small-molecule microarray, residues 1-88, 635 nm (AID 1129); conditions: small-molecule microarray binding, fluorescence 635 nm; higher = more signal
[11] = target: Focal adhesion kinase 1 (Homo sapiens) (UniProt Q05397); assay: PTK2 protein binding on printed compound slides – biochemical, small-molecule microarray, 635/667 nm fluorescence, BSA, DTT, primary screen (AID 1130); conditions: 635 nm fluorescence, higher = more signal;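 note: composite of spot emission at 667 nm and signal to noise over triplicate slides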
Sequence of Focal adhesion kinase 1 (Homo sapiens) (Q05397 whole entry, looked up): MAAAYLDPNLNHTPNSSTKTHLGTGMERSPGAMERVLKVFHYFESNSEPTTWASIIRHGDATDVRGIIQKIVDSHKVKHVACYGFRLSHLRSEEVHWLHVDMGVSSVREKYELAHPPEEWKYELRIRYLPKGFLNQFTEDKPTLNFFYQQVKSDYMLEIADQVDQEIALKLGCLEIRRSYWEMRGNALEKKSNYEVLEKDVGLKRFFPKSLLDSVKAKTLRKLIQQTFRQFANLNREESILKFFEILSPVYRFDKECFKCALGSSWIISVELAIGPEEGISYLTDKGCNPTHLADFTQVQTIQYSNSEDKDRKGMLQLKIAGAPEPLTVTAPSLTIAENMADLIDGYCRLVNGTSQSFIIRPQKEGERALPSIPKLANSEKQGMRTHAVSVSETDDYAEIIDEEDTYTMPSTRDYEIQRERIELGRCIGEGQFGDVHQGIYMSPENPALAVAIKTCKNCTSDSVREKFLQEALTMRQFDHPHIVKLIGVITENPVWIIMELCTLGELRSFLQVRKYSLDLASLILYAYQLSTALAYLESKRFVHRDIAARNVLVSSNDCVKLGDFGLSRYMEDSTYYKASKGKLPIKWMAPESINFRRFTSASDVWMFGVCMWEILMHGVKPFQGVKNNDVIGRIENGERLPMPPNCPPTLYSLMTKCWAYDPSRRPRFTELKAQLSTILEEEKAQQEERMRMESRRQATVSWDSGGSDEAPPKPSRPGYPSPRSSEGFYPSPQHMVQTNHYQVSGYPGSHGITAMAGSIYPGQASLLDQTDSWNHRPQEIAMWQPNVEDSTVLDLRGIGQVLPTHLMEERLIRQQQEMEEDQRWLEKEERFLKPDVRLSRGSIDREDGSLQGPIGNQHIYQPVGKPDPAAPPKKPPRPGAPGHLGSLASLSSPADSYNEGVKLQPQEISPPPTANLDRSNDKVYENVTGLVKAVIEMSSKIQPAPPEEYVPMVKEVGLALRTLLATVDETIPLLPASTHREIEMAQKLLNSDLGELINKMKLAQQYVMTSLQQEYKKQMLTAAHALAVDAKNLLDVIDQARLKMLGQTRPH

[12] = tested on: Fibrinogen (Alexa647-labelled); assay: Alexa647-fibrinogen binding to printed small molecules – biochemical, small-molecule microarray, 635/667 nm fluorescence, artefact control for SMM control-protein annotation, profiling panel (AID 1131); conditions: fibrinogen-A647 binding fluorescence, higher = more signal;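 note: z-score merges 667 nm fluorescence with per-spot signal-to-noise over triplicate slides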
[13] = target: Follistatin (Homo sapiens) (UniProt P19883); assay: FST protein binding to printed compounds – biochemical, small-molecule microarray, 635/667 nm fluorescence, primary screen (AID 1132); conditions: 635 nm fluorescence, higher = more signal
Sequence of Follistatin (Homo sapiens) (P19883 whole entry, looked up): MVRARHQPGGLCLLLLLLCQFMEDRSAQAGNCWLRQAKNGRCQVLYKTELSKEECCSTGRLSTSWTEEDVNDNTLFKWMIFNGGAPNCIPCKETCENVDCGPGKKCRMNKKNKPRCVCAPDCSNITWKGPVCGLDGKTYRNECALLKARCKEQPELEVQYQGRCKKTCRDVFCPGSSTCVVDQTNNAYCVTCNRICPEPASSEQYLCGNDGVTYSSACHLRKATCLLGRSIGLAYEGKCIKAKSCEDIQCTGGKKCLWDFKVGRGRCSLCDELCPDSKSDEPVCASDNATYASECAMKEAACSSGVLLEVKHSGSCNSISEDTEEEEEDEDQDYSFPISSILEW

[14] = target: Fibroblast growth factor 2 (Homo sapiens) (UniProt P09038); assay: basic fibroblast growth factor binding to printed compounds – biochemical, small-molecule microarray, 635/667 nm fluorescence, primary screen (AID 1133); conditions: FGF2, fluorescence 635/667, higher = more signal
Sequence of Fibroblast growth factor 2 (Homo sapiens) (P09038 whole entry, looked up): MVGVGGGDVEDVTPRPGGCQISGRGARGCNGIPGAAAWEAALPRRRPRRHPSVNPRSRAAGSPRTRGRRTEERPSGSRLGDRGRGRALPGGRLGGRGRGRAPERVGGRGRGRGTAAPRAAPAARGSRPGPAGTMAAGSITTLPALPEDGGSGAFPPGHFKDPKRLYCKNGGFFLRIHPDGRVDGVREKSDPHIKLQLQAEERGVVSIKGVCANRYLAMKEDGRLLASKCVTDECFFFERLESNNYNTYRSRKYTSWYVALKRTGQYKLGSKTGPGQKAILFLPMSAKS

[15] = JC-1 mitochondrial potential readout, lung cancer cells – cell-based, A549, JC-1 fluorescence, basal, 24 h, 100 nL, profiling panel (AID 1138); conditions: higher = more signal;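 note: A549 lung adenocarcinoma cells under basal conditions with no added stimulus; test concentration not given here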
Lefty1 = Lefty1 protein binding to printed compounds – biochemical, small-molecule microarray, 635/667 nm fluorescence, primary screen (AID 1139); conditions: fluorescence 635/667, higher = more signal
[16] = tested on: wheat germ agglutinin (Triticum aestivum), Alexa647-labelled; assay: Alexa647-WGA lectin binding to printed small molecules – biochemical, small-molecule microarray, 635/667 nm fluorescence, artefact control for SMM control-protein annotation, profiling panel (AID 1140); conditions: WGA-A647 binding, 635 nm fluorescence, higher = more signal;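 note: score merges 667 nm feature emission with signal to noise over triplicate slides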
[17] = target: Luciferin 4-monooxygenase (Photinus pyralis) (UniProt P08659); assay: inhibition of purified Photinus pyralis luciferase – biochemical, luminescence, purified enzyme, 2006 set, primary screen (AID 1141); conditions: purified firefly luciferase, SteadyGlo luminescence, 30 min; higher = more signal, called active from +8 up or from −8 down;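 note: cell-free assay with purified firefly luciferase at 100 ng per well in PBS; test concentration not given here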
Sequence of Luciferin 4-monooxygenase (Photinus pyralis) (P08659 whole entry, looked up): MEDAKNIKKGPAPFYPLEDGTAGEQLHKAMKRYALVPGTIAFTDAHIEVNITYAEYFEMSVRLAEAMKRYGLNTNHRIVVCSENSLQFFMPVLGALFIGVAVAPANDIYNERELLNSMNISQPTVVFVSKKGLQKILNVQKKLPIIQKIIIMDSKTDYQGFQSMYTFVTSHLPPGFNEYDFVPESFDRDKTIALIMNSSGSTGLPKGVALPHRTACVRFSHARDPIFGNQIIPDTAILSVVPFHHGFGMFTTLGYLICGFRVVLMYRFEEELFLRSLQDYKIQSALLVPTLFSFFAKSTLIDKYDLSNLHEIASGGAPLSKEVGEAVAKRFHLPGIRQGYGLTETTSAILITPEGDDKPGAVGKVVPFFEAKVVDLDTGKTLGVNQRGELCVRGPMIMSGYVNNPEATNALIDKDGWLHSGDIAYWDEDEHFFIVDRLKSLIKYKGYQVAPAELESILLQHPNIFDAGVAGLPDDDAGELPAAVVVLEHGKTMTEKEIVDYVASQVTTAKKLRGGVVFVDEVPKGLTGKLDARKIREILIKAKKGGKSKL

CC(C)CN1C(=O)[C@@]2(c3ccc([N+](=O)[O-])cc3)CC(=O)N(CC34CC5CC(CC(C5)C3)C4)[C@@H]2c2ccc(CO)cc21
composite z-score (Albumin (Bos taurus)): 0.291
composite Z-score [1]: -0.585 (inactive)
composite z-score [2]: -0.0016
composite z-score [3]: -0.189
composite z-score [4]: 0.411
composite z-score [5]: 0.0815
composite z-score [6]: -0.0349
composite z-score (Sam68 (KHDRBS1)): -0.772
composite z-score [7]: -1.52
composite z-score [8]: 0.436
composite z-score [9]: 2.34
composite z-score [10]: -0.636
composite z-score [11]: -0.253
composite z-score [12]: 0.233
composite z-score [13]: -1.16
composite z-score [14]: -1.14
z-score [15]: -0.422
composite z-score (Lefty1): -0.969
composite z-score [16]: -0.323
z-score [17]: 0.0209 (inactive)

O=C(CS)NCCCCCCNC(=O)[C@H]1C[C@H]2C(=O)N[C@@H](Cc3ccccc3)C(=O)N2[C@H]1c1cccc(OCCO)c1
composite z-score (Albumin (Bos taurus)): -0.428
composite Z-score [1]: 0.131 (inactive)
composite z-score [2]: 0.605
composite z-score [3]: -0.084
composite z-score [4]: 0.684
composite z-score [5]: 2.21
composite z-score [6]: 0.519
composite z-score (Sam68 (KHDRBS1)): 1.29
composite z-score [7]: 1.24
composite z-score [8]: 0.892
composite z-score [9]: 2.12
composite z-score [10]: 1.24
composite z-score [11]: 0.127
composite z-score [12]: 0.93
composite z-score [13]: 1.39
composite z-score [14]: 1.61
z-score [15]: -0.66
composite z-score (Lefty1): 1.14
composite z-score [16]: 0.772
z-score [17]: -1.91 (inactive)

CC(C)C(=C=CC[C@H](O)c1ccc(OCCO)cc1)C[C@H](O)c1cc(Cl)cc(Cl)c1O
composite z-score (Albumin (Bos taurus)): 0.584
composite Z-score [1]: 0.32 (inactive)
composite z-score [2]: 0.232
composite z-score [3]: -0.0533
composite z-score [4]: 0.542
composite z-score [5]: 0.644
composite z-score [6]: 0.147
composite z-score (Sam68 (KHDRBS1)): 1.26
composite z-score [7]: 0.243
composite z-score [8]: 1.07
composite z-score [9]: 2.46
composite z-score [10]: 1.09
composite z-score [11]: -0.0133
composite z-score [12]: 0.134
composite z-score [13]: 0.996
composite z-score [14]: 1.09
z-score [15]: 1.78
composite z-score (Lefty1): 1.22
composite z-score [16]: 0.539
z-score [17]: -1.78 (inactive)

C=C[C@@H](C)[C@H](OC(=O)Nc1ccc(SC)cc1)c1ccc(OCCO)cc1
composite z-score (Albumin (Bos taurus)): -0.145
composite Z-score [1]: -0.109 (inactive)
composite z-score [2]: 0.132
composite z-score [3]: -0.259
composite z-score [4]: 0.449
composite z-score [5]: 0.476
composite z-score [6]: -0.0181
composite z-score (Sam68 (KHDRBS1)): -0.867
composite z-score [7]: -0.61
composite z-score [8]: -0.345
composite z-score [9]: -0.0489
composite z-score [10]: -0.784
composite z-score [11]: 0.31
composite z-score [12]: -1.64
composite z-score [13]: 0.229
composite z-score [14]: -0.549
z-score [15]: -0.497
composite z-score (Lefty1): 0.0878
composite z-score [16]: 0.782
z-score [17]: -4.77 (inactive)

O=C(CCCCCCC(=O)Nc1ccccc1)N/N=C/c1ccccc1
composite z-score (Albumin (Bos taurus)): -0.4
composite Z-score [1]: 0.0068 (inactive)
composite z-score [2]: -0.154
composite z-score [3]: -0.144
composite z-score [4]: -0.251
composite z-score [5]: -0.591
composite z-score [6]: 0.212
composite z-score (Sam68 (KHDRBS1)): -0.731
composite z-score [7]: 0.358
composite z-score [8]: -0.434
composite z-score [9]: 0.602
composite z-score [10]: -0.581
composite z-score [11]: -0.266
composite z-score [12]: -0.876
composite z-score [13]: -0.083
composite z-score [14]: 0.323
z-score [15]: -0.123
composite z-score (Lefty1): -0.251
composite z-score [16]: -0.552
z-score [17]: -0.83 (inactive)

COc1ccc([Si](C)(C)[C@H]2[C@H](CCO)O[C@@]3(C(=O)N(Cc4cccc(N5CCCCC5=O)c4)c4ccccc43)[C@@H]2C)cc1
composite z-score (Albumin (Bos taurus)): 0.378
composite Z-score [1]: 0.299 (inactive)
composite z-score [2]: -0.0984
composite z-score [3]: -0.148
composite z-score [4]: 0.394
composite z-score [5]: 1.31
composite z-score [6]: 0.264
composite z-score (Sam68 (KHDRBS1)): 1.15
composite z-score [7]: 0.769
composite z-score [8]: 1.1
composite z-score [9]: 1.16
composite z-score [10]: 1.15
composite z-score [11]: 0.362
composite z-score [12]: 0.848
composite z-score [13]: 1.26
composite z-score [14]: 0.403
z-score [15]: 0.589
composite z-score (Lefty1): 1.06
composite z-score [16]: 0.418
z-score [17]: -1.34 (inactive)

CC1CC/C=C\[C@H]2OC34C=CCN(C(C)C)C(=O)[C@H]3N(CCCCCO)C(=O)[C@@H]4C2C(=O)O1 (stereo not given in full)
composite z-score (Albumin (Bos taurus)): -1.51
composite Z-score [1]: -0.362 (inactive)
composite z-score [2]: -0.289
composite z-score [3]: -0.153
composite z-score [4]: 0.939
composite z-score [5]: -0.384
composite z-score [6]: 0.839
composite z-score (Sam68 (KHDRBS1)): -0.925
composite z-score [7]: -1.69
composite z-score [8]: -0.486
composite z-score [9]: -1.07
composite z-score [10]: -1.71
composite z-score [11]: -0.6
composite z-score [12]: -1.29
composite z-score [13]: -0.985
composite z-score [14]: -1.17
z-score [15]: 1.68
composite z-score (Lefty1): -1.42
composite z-score [16]: -0.892
z-score [17]: -1.39 (inactive)

O=C1O[C@@H](c2ccccc2)[C@@H](c2ccccc2)N2[C@@H](c3ccc(O)cc3)[C@]3(C(=O)Nc4ccccc43)[C@@H](C(=O)Nc3nc4ccccc4s3)[C@H]12
composite z-score (Albumin (Bos taurus)): 0.625
composite Z-score [1]: -0.8 (inactive)
composite z-score [2]: 0.0695
composite z-score [3]: -0.144
composite z-score [4]: 0.613
composite z-score [5]: 1.39
composite z-score [6]: 0.399
composite z-score (Sam68 (KHDRBS1)): 1.31
composite z-score [7]: 0.0129
composite z-score [8]: 1.17
composite z-score [9]: 1.07
composite z-score [10]: 1.18
composite z-score [11]: 0.708
composite z-score [12]: 0.975
composite z-score [13]: 1.2
composite z-score [14]: 0.398
z-score [15]: -2.38
composite z-score (Lefty1): 0.745
composite z-score [16]: 0.634
z-score [17]: -1.1 (inactive)
